# In PubChem BioAssay (EPA / NIEHS):
# Records with an inconclusive call do not appear. Active and inactive are the calls of the source. The calls were made as follows: active = hit-call score of the fitted dose curve at least 0.9, where 1 is the maximum; inconclusive = response in the unintended direction; inactive = score below 0.9.
# What was measured:
# [1] = target: human Colony Stimulating Factor 1 Receptor (CSF1R), CSF1R (gene 1436) (UniProt P07333); assay: NVS_ENZ_hCSF1R: NovaScreen (NVS) Enzymatic Assay for human Colony Stimulating Factor 1 Receptor (CSF1R) (AID 2283150)
# In short: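 Compounds screened in duplicate at 25 uM, then concentration-response (top 50 uM) for those passing threshold such as 30% inhibition; recombinant CSF1R activity measured 1 h post-dosing via fluorescent substrate/product mobility-shift separation, loss of signal versus DMSO.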
# [2] = target: human Caspase 8 (CASP8), CASP8 (gene 841) (UniProt Q14790); assay: NVS_ENZ_hCASP8: NovaScreen (NVS) Enzymatic Assay for human Caspase 8 (CASP8) (AID 2283146)
# In short: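 The primary screen tested compounds in duplicate at a single 25 uM concentration, with actives followed up in concentration series. Activity of recombinant (E. coli) protease was measured by fluorescence 1 h post-dose, as signal loss against DMSO.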
# [3] = target: human Esterase Plasma (ES), BCHE (gene 590) (UniProt P06276); assay: NVS_ENZ_hES: NovaScreen (NVS) Enzymatic Assay for human Esterase Plasma (ES) (AID 2283157)
# In short: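 Screening ran at 25 uM in duplicate, followed by singleton concentration series reaching 50 uM for actives. Human plasma protein, colorimetric detection, 0.25 h exposure, DMSO negative control.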
# [4] = target: human c-Jun N-terminal Kinases (JNK2), MAPK9 (gene 5601) (UniProt P45984); assay: NVS_ENZ_hJNK2: NovaScreen (NVS) Enzymatic Assay for human c-Jun N-terminal Kinases (JNK2) (AID 2283171)
# In short: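 Chemicals first tested in duplicate at 25 uM, then in singleton concentration series up to 50 uM, against extracted JNK2 enzyme. Activity loss read by fluorescence with mobility-shift separation 1 h post-dose; DMSO baseline.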
# [5] = target: Mitogen-activated protein kinase 3 (Homo sapiens) (UniProt P27361); assay: NVS_ENZ_hMAPK3: NovaScreen (NVS) Enzymatic Assay for human Mitogen-Activated Protein Kinase 3 (MAPK 3) (AID 2283177)
# In short: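 Chemicals were first tested in duplicate at 25 uM, with hits re-run as concentration series (max 50 uM). Recombinant enzyme activity, measured 1 h post-dose in a cell-free format, was read by fluorescence/mobility shift relative to DMSO.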
# [6] = target: human Dual Specificity Protein Phosphatase 3 (DUSP3), DUSP3 (gene 1845) (UniProt P51452); assay: NVS_ENZ_hDUSP3: NovaScreen (NVS) Enzymatic Assay for human Dual Specificity Protein Phosphatase 3 (DUSP3) (AID 2283152);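 also: phosphatase activity of recombinant human DUSP3 on a fluorogenic substrate without cells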
# In short: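 Cell-free fluorescence-intensity enzyme activity assay with recombinant protein and substrate; loss of signal fitted relative to DMSO baseline. Primary screen in duplicate at 25 uM, actives then run in concentration series; measured 0 h after dosing.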
# [7] = target: human Elastase, ELANE (gene 1991) (UniProt P08246); assay: NVS_ENZ_hElastase: NovaScreen (NVS) Enzymatic Assay for human Elastase (AID 2283153)
# In short: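 Concentration-response to 50 uM max, run singly for chemicals passing a threshold (e.g., 30% inhibition) in a duplicate 25 uM single-point screen. Neutrophil-derived human elastase, absorbance read-out of enzyme activity at 1.5 h; DMSO baseline.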
# [8] = target: human Ephrin type-A Receptor 1 (EphA1), EPHA1 (gene 2041) (UniProt P21709); assay: NVS_ENZ_hEphA1: NovaScreen (NVS) Enzymatic Assay for human Ephrin type-A Receptor 1 (EphA1) (AID 2283158);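 also: activity is signal loss versus DMSO meaning EphA1 kinase inhibition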
# In short: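 Here the EphA1 protein is recombinant and the substrate fluorescent, with electrophoretic separation before fluorescence detection at 1 hour. Signal loss against DMSO defines activity; plate controls included; follow-up concentration series reach 50 uM.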
# [9] = target: human Insulin Receptor (InsR), INSR (gene 3643) (UniProt P06213); assay: NVS_ENZ_hInsR: NovaScreen (NVS) Enzymatic Assay for human Insulin Receptor (InsR) (AID 2283168)
# In short: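 Cell-free enzyme assay read 1 h post-dose by fluorescence after substrate/product mobility-shift separation. Duplicate 25 uM primary screen, then singleton concentration-response up to 50 uM for compounds passing threshold; loss of signal vs DMSO.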
# [10] = target: Histone deacetylase 3 (Homo sapiens) (UniProt O15379); assay: NVS_ENZ_hHDAC3: NovaScreen (NVS) Enzymatic Assay for human Histone Deacetylase 3 (HDAC3) (AID 2283163)
# In short: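 Cell-free enzyme format: loss of fluorescent product after mobility-shift separation, 1 h incubation, recombinant human HDAC3. Single 25 uM duplicate screen first, then concentration series to a 50 uM top for hits; DMSO as baseline.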
# [11] = target: human Janus Kinase 2 (Jak2), JAK2 (gene 3717) (UniProt O60674); assay: NVS_ENZ_hJak2: NovaScreen (NVS) Enzymatic Assay for human Janus Kinase 2 (Jak2) (AID 2283169)
# In short: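 Single-point duplicate screen at 25 uM, with hits run in concentration series to a 50 uM top dose. Substrate-product separation by mobility shift with fluorescence detection, 1 h post-dosing; DMSO baseline.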
# Chain of human Colony Stimulating Factor 1 Receptor (CSF1R), CSF1R (gene 1436) (P07333 whole entry, looked up): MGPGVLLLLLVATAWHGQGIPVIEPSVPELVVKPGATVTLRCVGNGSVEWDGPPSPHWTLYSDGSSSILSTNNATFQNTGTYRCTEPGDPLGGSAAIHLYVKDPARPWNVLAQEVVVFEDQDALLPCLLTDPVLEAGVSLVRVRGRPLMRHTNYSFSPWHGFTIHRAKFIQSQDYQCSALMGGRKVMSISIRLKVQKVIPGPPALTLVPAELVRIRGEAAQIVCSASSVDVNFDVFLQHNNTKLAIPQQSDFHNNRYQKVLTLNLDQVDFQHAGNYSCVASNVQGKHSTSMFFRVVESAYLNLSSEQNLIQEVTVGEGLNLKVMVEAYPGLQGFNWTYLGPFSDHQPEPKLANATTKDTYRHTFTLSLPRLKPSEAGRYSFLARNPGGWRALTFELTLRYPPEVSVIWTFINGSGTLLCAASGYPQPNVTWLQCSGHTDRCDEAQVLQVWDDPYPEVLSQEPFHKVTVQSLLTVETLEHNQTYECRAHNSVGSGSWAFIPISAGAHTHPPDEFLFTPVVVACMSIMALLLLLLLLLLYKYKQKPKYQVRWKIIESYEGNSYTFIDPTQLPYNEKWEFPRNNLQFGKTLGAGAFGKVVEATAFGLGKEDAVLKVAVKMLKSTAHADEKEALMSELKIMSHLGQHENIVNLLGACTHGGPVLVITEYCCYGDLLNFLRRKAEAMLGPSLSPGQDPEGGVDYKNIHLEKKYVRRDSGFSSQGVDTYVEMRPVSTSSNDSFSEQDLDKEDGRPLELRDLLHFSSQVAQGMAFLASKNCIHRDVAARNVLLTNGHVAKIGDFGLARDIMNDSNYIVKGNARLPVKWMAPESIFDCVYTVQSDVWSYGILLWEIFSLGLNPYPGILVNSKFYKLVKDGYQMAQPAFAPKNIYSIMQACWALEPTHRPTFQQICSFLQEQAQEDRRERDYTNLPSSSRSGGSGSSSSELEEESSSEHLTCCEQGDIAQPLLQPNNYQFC
# Chain of human Caspase 8 (CASP8), CASP8 (gene 841) (Q14790 whole entry, looked up): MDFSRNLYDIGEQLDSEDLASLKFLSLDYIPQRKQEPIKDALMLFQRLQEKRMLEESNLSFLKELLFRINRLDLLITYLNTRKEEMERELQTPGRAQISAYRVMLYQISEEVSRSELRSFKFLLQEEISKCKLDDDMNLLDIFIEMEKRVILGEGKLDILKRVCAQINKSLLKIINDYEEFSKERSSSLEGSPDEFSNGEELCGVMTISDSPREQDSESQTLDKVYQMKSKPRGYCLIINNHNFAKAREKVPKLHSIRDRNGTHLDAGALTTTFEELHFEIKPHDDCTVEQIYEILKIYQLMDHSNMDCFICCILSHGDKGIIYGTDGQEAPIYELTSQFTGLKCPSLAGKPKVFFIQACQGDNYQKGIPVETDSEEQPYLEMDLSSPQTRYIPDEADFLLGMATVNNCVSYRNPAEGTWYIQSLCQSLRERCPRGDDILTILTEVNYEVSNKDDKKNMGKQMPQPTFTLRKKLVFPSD
# Chain of human Elastase, ELANE (gene 1991) (P08246 whole entry, looked up): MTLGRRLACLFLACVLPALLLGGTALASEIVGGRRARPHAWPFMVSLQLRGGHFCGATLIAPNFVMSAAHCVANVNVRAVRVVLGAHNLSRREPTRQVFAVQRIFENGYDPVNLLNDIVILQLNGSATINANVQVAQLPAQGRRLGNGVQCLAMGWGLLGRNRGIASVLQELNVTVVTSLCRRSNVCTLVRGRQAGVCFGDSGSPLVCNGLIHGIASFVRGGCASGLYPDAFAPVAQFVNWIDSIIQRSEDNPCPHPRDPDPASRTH
# Chain of Mitogen-activated protein kinase 3 (Homo sapiens) (P27361 whole entry, looked up): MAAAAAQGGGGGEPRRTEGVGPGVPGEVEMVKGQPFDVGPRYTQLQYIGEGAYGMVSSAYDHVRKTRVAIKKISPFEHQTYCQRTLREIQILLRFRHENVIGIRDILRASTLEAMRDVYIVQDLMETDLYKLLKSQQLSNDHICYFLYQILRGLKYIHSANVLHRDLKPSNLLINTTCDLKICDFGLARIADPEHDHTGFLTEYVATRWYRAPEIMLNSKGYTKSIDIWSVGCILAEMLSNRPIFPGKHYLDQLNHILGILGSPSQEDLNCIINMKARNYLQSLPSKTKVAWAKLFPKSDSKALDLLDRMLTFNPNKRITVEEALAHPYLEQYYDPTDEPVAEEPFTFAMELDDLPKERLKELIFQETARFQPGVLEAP
# Chain of human Esterase Plasma (ES), BCHE (gene 590) (P06276 whole entry, looked up): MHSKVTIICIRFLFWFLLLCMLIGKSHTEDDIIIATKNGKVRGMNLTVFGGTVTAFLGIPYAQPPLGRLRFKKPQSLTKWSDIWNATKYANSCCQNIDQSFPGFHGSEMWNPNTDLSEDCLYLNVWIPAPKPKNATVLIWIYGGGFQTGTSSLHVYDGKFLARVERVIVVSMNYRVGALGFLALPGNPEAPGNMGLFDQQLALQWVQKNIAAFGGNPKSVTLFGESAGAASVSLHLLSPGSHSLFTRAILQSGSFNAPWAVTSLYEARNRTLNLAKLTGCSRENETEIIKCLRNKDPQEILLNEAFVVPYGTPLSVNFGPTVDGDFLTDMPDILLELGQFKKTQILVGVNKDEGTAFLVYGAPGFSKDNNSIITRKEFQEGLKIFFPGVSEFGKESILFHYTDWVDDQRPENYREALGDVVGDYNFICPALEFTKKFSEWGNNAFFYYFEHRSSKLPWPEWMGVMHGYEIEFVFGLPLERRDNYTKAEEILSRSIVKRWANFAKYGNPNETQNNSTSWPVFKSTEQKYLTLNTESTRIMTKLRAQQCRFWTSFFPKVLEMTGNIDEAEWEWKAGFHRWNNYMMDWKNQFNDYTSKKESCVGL
# Chain of human Insulin Receptor (InsR), INSR (gene 3643) (P06213 whole entry, looked up): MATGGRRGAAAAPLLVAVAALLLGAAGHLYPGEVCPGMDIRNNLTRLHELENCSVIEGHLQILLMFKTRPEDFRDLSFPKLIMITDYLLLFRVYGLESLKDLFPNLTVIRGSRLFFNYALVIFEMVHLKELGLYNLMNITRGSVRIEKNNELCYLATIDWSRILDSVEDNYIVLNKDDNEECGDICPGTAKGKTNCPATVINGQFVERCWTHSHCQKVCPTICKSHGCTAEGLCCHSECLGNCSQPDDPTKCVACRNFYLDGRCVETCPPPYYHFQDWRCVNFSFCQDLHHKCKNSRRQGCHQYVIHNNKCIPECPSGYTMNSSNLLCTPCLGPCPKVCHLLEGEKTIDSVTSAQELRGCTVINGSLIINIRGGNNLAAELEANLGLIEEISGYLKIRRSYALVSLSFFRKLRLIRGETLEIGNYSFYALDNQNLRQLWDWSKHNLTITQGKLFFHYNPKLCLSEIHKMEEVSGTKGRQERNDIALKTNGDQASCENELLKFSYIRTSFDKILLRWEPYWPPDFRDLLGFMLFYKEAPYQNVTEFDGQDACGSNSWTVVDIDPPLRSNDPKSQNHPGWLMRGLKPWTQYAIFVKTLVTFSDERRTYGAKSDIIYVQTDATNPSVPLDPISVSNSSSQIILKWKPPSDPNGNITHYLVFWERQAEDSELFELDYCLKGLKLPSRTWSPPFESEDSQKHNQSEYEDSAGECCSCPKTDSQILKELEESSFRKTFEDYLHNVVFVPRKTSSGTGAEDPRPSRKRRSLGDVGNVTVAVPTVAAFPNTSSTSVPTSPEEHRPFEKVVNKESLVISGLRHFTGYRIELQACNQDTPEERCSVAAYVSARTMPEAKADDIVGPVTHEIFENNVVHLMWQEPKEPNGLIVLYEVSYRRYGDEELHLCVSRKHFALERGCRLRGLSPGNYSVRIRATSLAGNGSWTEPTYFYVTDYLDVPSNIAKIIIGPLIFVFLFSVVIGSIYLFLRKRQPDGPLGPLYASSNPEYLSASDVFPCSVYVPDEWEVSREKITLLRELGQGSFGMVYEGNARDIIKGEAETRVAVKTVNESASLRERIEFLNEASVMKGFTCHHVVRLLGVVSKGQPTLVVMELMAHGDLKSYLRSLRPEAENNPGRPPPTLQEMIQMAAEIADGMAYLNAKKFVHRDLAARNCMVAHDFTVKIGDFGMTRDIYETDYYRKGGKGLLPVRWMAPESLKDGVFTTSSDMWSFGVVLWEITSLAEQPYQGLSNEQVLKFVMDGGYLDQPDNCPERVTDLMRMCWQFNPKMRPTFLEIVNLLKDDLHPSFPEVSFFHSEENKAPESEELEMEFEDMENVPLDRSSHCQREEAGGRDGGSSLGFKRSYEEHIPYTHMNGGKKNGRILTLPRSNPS
# Chain of human Ephrin type-A Receptor 1 (EphA1), EPHA1 (gene 2041) (P21709 whole entry, looked up): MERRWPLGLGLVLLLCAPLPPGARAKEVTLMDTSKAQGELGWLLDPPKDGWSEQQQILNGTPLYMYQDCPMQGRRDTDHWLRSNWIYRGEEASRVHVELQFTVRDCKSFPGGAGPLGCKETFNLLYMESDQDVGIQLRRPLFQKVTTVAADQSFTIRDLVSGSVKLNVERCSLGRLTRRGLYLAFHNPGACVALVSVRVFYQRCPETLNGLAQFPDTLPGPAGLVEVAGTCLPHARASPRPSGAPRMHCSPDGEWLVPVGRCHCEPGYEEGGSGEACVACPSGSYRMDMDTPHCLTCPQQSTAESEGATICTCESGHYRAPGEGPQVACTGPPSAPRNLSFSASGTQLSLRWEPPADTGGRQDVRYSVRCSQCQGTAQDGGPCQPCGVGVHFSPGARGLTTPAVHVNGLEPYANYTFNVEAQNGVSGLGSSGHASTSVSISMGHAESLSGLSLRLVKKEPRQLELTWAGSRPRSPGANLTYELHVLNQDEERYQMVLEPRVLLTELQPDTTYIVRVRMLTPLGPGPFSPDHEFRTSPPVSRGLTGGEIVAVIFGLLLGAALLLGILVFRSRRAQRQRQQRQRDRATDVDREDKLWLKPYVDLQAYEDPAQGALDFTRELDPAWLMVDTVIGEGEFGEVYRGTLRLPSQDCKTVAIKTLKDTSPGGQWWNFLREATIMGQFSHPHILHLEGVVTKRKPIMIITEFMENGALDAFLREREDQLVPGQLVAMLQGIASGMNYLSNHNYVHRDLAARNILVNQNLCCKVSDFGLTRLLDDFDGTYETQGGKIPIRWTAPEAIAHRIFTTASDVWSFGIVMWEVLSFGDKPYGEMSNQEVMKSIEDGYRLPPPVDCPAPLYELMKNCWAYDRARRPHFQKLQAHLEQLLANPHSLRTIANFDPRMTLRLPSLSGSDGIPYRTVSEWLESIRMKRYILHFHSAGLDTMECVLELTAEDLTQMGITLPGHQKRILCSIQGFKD
structure (smiles),measurement,setting,value
C[C@](N)(Cc1ccc(O)c(O)c1)C(=O)O,outcome,[1],inactive
CCNc1ccccc1,outcome,[2],inactive
COC(=O)c1c(Cl)c(Cl)c(C(=O)OC)c(Cl)c1Cl,outcome,[3],inactive
CCCN(C1CCN(C(=O)C2CCNCC2)CC1)[C@@H]1CCc2ccc(OC)cc2C1,outcome,[3],inactive
Cn1c(=O)cc(Oc2ccc(F)cc2F)c2cnc(NCC(C)(C)O)nc21,AC50,[4],7.03 nM (active)
same,AC50,[5],34.6 µM (active)
CCC(C)(C)C(=O)O[C@H]1C[C@@H](C)C=C2C=C[C@H](C)[C@H](CC[C@@H]3C[C@@H](O)CC(=O)O3)[C@H]21,AC50,[6],12.1 µM (active)
same,outcome,[7],inactive
same,outcome,[3],inactive
CC/C(=C\C(=N/O)C(N)=O)C(C)[N+](=O)[O-] (centres undefined),outcome,[8],inactive
COCCOCCOCCOC,outcome,[2],inactive
same,outcome,[9],inactive
CCCCC(CC)COC(=O)c1ccc(C(=O)OCC(CC)CCCC)cc1 (centres undefined),outcome,[7],inactive
COc1ccc(-n2nc(C(F)F)cc2-c2ccc(S(C)=O)cc2)cc1 (centres undefined),outcome,[1],inactive
CCCCC(CC)COC(=O)CCCCCCCCC(=O)OCC(CC)CCCC (centres undefined),AC50,[7],23.4 µM (active)
same,outcome,[5],inactive
CCN(C(=O)c1cc(C)cc(OC[C@H](C)Nc2ccncc2)c1)C(C)C,outcome,[1],inactive
same,AC50,[3],11.8 µM (active)
O=C(NS(=O)(=O)/C=C/c1ccccc1)c1ccc(F)cc1Cl,outcome,[5],inactive
O=C(O)CC(O)C(=O)O (centres undefined),outcome,[3],inactive
same,outcome,[10],inactive
same,outcome,[11],inactive
CC(C)CCO,outcome,[2],inactive
same,outcome,[8],inactive
CC[C@H]1CC[C@H](NCc2cc3c(cc2OC)[C@H]2C[C@H]2C(=O)N3C)[C@H](c2ccccc2)N1,AC50,[3],17.3 µM (active)
same,outcome,[11],inactive
CCn1nc(Cc2ccccc2)cc1C1CCN(C[C@H]2C[C@H](N(C)[C@@H](C(=O)O)C(C)C)C[C@@H]2c2cccc(F)c2)CC1,AC50,[3],13 µM (active)
Clc1nc(Cl)c(Cl)c(Cl)c1Cl,outcome,[9],inactive
COc1cccc(-c2ccc(/C=C\CN3CCCCCC3)cc2Cl)c1,AC50,[3],1.78 µM (active)
